# Results from PubChem BioAssay (NCI).
# Compounds without any hit were thinned out: in the full panel of roughly 83,000, 20% have a hit.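 For each line, cells grew in 96-well plates with the test compound present at a single concentration for 48 hours.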 Values without a mark were called inactive. Activity calls are given as the source filed them. How the source made its calls: active means growth percent below 10; inactive means the rest.
# Test system: MDA-MB-468 breast
# Test: NCI-60 one-dose screen, 48 h (100 = growth as untreated, 0 = no growth, -100 = all killed)
# Conditions: 10 µM unless noted
row,SMILES,growth
1,Cc1c(C(=O)OCCO)cc(-c2ccc(Cl)cc2)n1-c1ccc(Cl)cc1Cl,56.5%
2,O=C1c2c(c3c4ccc(Br)cc4oc3c3[nH]c4ccccc4c23)C(=O)N1CCO,46.5%
3,COc1ccc(-c2cc(-c3ccc(Cl)cc3)c(C#N)c(=O)n2CCCCC(=O)Nc2ccccc2N)cc1,47.9%
4,O=C1CC2C=CCN2C=C1NC(=O)C1CCCCC1 (configuration not stated),96.2%
5,COc1cc(C2C=C(c3ccc(Cl)cc3)N=C3SC(C)=CN32)cc(OC)c1OC (configuration not stated),80.2%
6,COc1cc(OC)cc(-c2n/c(=C\c3c(O)[nH]c4ccc(Cl)cc34)cc3c2=Nc2ccccc2-3)c1,98.1%
7,O=C1CC(SC(=S)C2CCCC2=O)C(=O)N1 (configuration not stated),106%
8,CC(c1ccccn1)C(C)(O)C(C)c1ccccn1 (configuration not stated),106%
9,CN1CCC(CNc2ccc3ncc(-c4cccc(OC(F)(F)F)c4)n3n2)CC1,-84.8% (active)
10,O=[n+]1ccn([O-])c2ccccc21,86.9%
11,CNCCCNCCCN1C(=O)c2ccc3c4c(ccc(c24)C1=O)C(=O)N(CCCNCc1ccccc1OC)C3=O,-69.5% (active)
12,N#Cc1c(-c2cccs2)c(C#N)c(=O)n(Cc2nc3ccccc3[nH]2)c1N,88.5%
13,COc1ccc(CCO)cc1,101%
14,COc1ccc(-c2nc(SCC(C)C)nc(N/N=C\c3ccc(F)cc3)c2C#N)cc1,102%
15,Cc1nnc(-c2ccc3c(c2)nc(/C=C/c2ccccc2)n3C2CCCCC2)o1,91.3%
16,CCn1cc(C(=O)O)c(=O)c2cc(F)c(N3CCN(CC(=O)Nc4ccc(/C(C)=N/OC)cc4)CC3)cc21,102%
17,CCCCN1CCN(c2ccc3nc(-c4ccc5nc(-c6cc(OC)c(OC)c(OC)c6)[nH]c5c4)[nH]c3c2)CC1,45.7%
18,COc1cc(/C(C)=C(\c2ccc(Cl)cc2)c2ccc(OCCN(C)C)cc2)ccc1F,45.6%
19,COc1ccc(/C=C/C(=O)c2nnn(-c3ccc(C(=O)O)cc3)c2C)cc1OC,84.6%

row,SMILES,growth
1,CCO/C=N/C1=C(C#N)C(c2ccc(F)cc2)c2sc3c(CC)cccc3c2O1 (configuration not stated),7.27% (active)
2,O=C(O)c1ccc(-n2cc(/C=N/Nc3ccc(F)cc3)c(-c3cccc(C(F)(F)F)c3)n2)cc1,90.8%
3,CCN1CCC2(CC1)OC(c1ccccc1)C(c1ccccc1)O2 (configuration not stated),102%
4,Clc1ccc(-c2ccc(CNCC3CCNCC3)o2)c(-c2ccccc2)c1,-79.1% (active)
5,O=C1OC(c2ccccc2)=N/C1=C\c1ccccc1,92.4%
6,CCN(CC)CCC(CNc1ccnc2cc(Cl)ccc12)c1ccccc1 (configuration not stated),-35.6% (active)
7,Cc1cc(Nc2ccc(OCc3ccccc3)cc2)nc2cc(O)ccc12,6.48% (active)
8,COc1cccc(-c2nn(-c3ccccc3)cc2-c2ccnc(NCCCNS(=O)(=O)c3ccc(Cl)cc3)c2)c1,25.6%
9,COc1ccc(C2C=C(c3ccc(OC)c(OC)c3)N=C3SC=C(C)N32)c(Br)c1 (configuration not stated),95.9%
10,CN1CCN(C(=O)[C@]23CCC(C)(C)C[C@@H]2C2=CC[C@@H]4[C@@]5(C)Cc6c([nH]c7ccccc67)C(C)(C)[C@@H]5CC[C@@]4(C)[C@]2(C)CC3)CC1,98%
11,CCOC(=O)c1c2c(n3ccc(NC(=O)CCN4CCCCC4)cc13)C(=O)c1ncccc1C2=O,83.1%
12,C=C1C(=O)O[C@H]2[C@H]1CC/C(C=Nc1c(N)cc(C(F)(F)F)cc1Br)=C\CC[C@@]1(C)O[C@@H]21,-16.6% (active)
13,CN1CCN(c2nc(-c3csc(-c4ccccc4)n3)cc3ccccc23)CC1,-71.9% (active)
14,C=C(C)[C@@H]1CC[C@]2(C(=O)N3CCN(C)CC3)CC[C@]3(C)[C@H](CC[C@@H]4[C@@]5(C)C/C(=C/c6cccnc6)C(=O)C(C)(C)[C@@H]5CC[C@]43C)[C@@H]12,51.5%
15,CCCCN(CCCC)CCCOC(=O)c1ccc(N)cc1,47.5%
16,CN(C)CC1C(=O)O[C@H]2[C@H]1CC/C(COC(=O)c1cc3ccccc3[nH]1)=C\CC[C@@]1(C)O[C@@H]21 (some centres not stated),-59.8% (active)
17,O=C1CCC(C(=O)NCCNCCNC(=O)C2CCC(=O)N2)N1 (configuration not stated),89.7%
18,c1ccc2cc(Cn3cc[n+](Cc4ccc5ccccc5c4)c3)ccc2c1,-23.7% (active)
